We go through 20 targets from the supplement of paper PMC10849652.

The full data set covers some 7,900 targets. This sample favours those with a hit. About 0.6% of all pairs of compound and target were hits. A number with no mark means an inactive call.

Common to all, as to experiment: log2 fold change, soluble protein after heating vs DMSO (PISA); higher = thermal stabilisation; K562 cells, 10 uM, 30 min; active = over 0.2 and 3.5 SD of the protein, either way, in both replicates (recomputed)
Compound in test [1]: CC1=C(SC2=C1C(=N[C@H](C3=NN=C(N32)C)CC(=O)N)C4=CC=C(C=C4)Cl)C
The method, boiled down: (§1)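 Soluble protein was quantified by TMTpro 16plex LC-MS/MS after channel sums were equalised. It was obtained as the supernatant after 21,000xg for 90 min from pooled aliquots of K562 cells (2×10^6 cells/mL, 10 μM compound, 30 min) heated for 3 min across 48°C-58°C and extracted in PBS with 0.5% NP-40 at 4°C. Thermal stability values are relative to control samples and come from duplicates. They are given as log2 fold changes.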

Compound in test [2]: Cc1sc2c(c1C)C(c1ccc(Cl)cc1)=N[C@@H](CC(=O)OC(C)(C)C)c1nnc(C)n1-2
A digest of the protocol:
as §1

Compound in test [3]: c1ccc([C@@H]2C[C@H]2NC2CCNCC2)cc1
A digest of the protocol:
as §1

Compound in test [4]: C1=CC=C(C=C1)[C@H](COC2=CC3=C(C=C2)NC(=O)N3)NC(=O)C4=CC=CN(C4=O)CC5=CC(=C(C=C5)F)F
A digest of the protocol: as §1

Compound in test [5]: CC1=C2C(=CC=C1)N=C(N(C2=O)C3=CC=CC=C3C)CN4C=NC5=C(N=CN=C54)N
The method, boiled down: as §1

UniProt Q14790, sequence (Q14790 whole entry, looked up): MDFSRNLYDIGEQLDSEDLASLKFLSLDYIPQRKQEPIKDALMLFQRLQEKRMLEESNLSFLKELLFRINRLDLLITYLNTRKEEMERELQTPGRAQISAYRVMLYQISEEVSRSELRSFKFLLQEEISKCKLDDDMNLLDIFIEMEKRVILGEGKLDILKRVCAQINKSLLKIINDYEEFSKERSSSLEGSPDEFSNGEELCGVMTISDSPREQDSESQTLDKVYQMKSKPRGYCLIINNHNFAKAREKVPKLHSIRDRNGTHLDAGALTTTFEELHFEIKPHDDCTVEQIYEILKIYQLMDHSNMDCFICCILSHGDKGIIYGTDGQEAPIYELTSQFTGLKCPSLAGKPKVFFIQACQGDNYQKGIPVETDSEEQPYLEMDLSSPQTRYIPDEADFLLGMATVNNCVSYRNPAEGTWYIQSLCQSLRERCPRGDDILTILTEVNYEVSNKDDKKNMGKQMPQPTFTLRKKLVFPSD
UniProt Q13901, sequence (Q13901 whole entry, looked up): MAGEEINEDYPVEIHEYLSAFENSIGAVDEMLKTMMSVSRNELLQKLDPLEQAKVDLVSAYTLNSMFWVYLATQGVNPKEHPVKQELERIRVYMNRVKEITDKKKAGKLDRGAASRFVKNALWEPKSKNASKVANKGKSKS
UniProt Q9UIB8, sequence (Q9UIB8 whole entry, looked up): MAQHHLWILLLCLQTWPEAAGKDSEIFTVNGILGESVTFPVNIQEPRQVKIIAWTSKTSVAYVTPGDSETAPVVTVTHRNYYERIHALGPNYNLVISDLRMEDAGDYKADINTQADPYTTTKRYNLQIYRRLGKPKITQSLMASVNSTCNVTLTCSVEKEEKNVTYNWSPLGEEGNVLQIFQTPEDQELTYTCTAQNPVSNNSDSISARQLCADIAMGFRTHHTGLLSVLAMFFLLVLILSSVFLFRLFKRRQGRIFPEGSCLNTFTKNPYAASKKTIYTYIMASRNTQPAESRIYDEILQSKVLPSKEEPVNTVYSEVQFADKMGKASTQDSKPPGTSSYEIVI
UniProt O75503, sequence (O75503 whole entry, looked up): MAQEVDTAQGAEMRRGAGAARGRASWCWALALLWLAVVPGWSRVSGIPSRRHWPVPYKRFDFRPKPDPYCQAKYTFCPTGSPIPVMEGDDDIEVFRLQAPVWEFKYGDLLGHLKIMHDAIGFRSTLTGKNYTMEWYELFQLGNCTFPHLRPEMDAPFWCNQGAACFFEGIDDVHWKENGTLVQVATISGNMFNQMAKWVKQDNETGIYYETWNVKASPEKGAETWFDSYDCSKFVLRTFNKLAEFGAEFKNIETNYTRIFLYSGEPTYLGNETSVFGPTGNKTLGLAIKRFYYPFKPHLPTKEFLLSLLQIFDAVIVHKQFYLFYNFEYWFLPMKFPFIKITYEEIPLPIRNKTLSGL
UniProt Q8WUD6, sequence (Q8WUD6 whole entry, looked up): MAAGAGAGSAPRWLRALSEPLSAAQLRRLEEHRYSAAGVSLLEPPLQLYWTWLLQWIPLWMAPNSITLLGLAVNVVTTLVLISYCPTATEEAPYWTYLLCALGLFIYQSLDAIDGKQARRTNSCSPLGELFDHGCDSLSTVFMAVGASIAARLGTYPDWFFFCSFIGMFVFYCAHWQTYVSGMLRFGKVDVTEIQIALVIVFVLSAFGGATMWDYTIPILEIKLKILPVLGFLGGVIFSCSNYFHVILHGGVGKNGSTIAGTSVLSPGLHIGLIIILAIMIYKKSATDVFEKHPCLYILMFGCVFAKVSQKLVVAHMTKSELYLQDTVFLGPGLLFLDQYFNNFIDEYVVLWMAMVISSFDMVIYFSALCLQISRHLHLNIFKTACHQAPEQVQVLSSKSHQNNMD
UniProt Q9H9S4, sequence (Q9H9S4 whole entry, looked up): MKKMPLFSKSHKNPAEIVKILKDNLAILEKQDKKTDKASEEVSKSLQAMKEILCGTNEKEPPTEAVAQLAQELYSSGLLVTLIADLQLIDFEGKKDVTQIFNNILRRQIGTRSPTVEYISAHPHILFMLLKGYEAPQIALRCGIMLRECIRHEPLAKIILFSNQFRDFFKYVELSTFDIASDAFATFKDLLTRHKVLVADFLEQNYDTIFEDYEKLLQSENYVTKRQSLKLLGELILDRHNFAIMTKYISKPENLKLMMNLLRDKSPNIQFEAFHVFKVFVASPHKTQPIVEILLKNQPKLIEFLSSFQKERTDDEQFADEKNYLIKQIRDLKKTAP
UniProt Q6UUV9, sequence (Q6UUV9 whole entry, looked up): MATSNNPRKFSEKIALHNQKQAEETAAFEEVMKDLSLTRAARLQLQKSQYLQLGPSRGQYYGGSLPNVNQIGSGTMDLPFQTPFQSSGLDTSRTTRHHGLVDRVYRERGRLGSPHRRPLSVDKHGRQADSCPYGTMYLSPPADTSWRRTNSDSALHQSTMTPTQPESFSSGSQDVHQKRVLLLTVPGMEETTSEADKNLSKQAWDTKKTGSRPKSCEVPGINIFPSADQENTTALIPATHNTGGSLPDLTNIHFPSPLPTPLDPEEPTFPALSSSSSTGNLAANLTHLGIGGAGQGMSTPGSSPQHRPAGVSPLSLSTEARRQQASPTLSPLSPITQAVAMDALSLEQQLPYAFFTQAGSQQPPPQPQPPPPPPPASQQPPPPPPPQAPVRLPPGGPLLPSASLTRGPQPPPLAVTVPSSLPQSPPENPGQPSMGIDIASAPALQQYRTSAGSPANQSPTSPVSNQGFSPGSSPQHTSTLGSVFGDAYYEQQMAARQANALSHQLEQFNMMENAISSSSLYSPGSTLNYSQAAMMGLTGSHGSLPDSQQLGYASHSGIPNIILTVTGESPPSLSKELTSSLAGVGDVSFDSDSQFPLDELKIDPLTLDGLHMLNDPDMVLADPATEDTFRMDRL
UniProt Q14746, sequence (Q14746 whole entry, looked up): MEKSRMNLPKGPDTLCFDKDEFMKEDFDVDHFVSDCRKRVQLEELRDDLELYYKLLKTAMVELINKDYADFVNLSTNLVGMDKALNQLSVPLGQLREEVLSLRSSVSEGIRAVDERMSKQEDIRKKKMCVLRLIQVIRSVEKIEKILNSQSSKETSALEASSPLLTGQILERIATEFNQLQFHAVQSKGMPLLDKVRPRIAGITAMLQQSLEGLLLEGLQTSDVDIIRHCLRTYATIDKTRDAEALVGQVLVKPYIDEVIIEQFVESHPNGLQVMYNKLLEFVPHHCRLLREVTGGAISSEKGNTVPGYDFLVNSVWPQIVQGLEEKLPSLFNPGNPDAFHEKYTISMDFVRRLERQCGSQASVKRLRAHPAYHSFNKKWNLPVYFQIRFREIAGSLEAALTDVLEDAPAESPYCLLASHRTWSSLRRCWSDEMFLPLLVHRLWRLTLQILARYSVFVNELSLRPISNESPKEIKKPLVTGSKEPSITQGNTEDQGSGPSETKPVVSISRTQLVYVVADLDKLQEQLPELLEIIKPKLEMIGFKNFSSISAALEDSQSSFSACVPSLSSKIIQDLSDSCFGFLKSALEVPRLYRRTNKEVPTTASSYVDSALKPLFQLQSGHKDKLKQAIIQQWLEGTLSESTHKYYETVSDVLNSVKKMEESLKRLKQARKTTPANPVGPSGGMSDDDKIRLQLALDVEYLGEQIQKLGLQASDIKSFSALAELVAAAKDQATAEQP
UniProt Q9UNS2, sequence (Q9UNS2 whole entry, looked up): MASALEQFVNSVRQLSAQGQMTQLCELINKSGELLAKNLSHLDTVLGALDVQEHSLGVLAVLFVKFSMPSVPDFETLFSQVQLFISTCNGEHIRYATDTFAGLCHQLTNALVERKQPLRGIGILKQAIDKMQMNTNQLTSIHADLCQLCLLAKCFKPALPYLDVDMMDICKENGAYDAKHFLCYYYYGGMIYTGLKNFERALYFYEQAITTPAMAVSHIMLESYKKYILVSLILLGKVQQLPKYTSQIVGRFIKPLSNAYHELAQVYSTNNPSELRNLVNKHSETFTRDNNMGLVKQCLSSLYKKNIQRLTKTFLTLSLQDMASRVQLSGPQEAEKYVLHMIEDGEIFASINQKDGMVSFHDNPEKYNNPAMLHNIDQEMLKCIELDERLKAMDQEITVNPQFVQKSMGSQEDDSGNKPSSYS
UniProt A8MTT3, sequence (A8MTT3 whole entry, looked up): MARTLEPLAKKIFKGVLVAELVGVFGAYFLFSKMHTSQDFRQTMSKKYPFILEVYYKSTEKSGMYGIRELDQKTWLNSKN
UniProt Q9BWU1, sequence (Q9BWU1 whole entry, looked up): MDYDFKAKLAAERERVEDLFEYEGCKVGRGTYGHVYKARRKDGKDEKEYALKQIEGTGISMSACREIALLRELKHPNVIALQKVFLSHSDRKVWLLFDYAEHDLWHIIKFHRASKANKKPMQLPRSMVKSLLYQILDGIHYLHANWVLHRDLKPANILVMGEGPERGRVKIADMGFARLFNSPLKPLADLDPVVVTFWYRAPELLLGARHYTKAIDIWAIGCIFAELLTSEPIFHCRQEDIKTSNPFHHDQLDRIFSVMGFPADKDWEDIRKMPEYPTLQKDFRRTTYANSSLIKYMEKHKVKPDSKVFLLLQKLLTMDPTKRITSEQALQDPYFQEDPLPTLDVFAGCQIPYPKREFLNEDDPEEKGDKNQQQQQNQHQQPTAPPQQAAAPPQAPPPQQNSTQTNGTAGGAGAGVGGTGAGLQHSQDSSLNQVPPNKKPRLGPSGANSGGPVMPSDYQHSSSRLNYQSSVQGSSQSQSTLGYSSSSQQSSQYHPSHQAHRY
UniProt P51911, sequence (P51911 whole entry, looked up): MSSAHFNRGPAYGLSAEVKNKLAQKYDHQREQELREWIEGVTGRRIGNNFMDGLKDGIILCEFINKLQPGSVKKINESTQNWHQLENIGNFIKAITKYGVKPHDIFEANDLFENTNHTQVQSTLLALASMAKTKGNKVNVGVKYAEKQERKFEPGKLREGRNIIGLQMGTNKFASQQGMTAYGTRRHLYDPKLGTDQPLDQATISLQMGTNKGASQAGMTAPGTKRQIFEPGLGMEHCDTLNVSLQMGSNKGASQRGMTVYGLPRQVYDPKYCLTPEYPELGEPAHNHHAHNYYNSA
UniProt O75956, sequence (O75956 whole entry, looked up): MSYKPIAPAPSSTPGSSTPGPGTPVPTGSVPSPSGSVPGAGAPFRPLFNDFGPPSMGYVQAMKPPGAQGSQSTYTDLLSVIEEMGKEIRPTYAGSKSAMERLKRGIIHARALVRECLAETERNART

CHPT1 (UniProt Q8WUD6): the log2 fold change in test [1] was 0.003; in test [2] it was -0.198; in test [3], 0.11.

As to COG2 (UniProt Q14746), the log2 fold change is 0.063 in test [1], 0.141 in test [2] and -0.004 in test [3].

For C5orf30 (UniProt Q96GV9), the log2 fold change in test [2] is -0.417.

In the case of COMMD3-BMI1 (UniProt R4GMX3), the log2 fold change in test [1] is -0.114; in test [2] it was 0.002; in test [3] it was 0.154.

Consider CD84 (UniProt Q9UIB8), for which the log2 fold change in test [1] was 0.167; in test [2], -0.079; in test [3], 0.086.

Consider COMMD1 (UniProt Q8N668), for which the results for the log2 fold change in test [4], in test [5] and in test [2] were 0.099, 0.007 and 0.162, respectively.

In the case of CEBPZOS (UniProt A8MTT3), the figures for the log2 fold change in test [4], in test [5] and in test [2] were -0.044, -0.105 and -0.022, respectively.

As to CRTC1 isoform 2 (UniProt Q6UUV9), the figures for the log2 fold change in test [4], in test [5] and in test [2] were -0.036, 0.018 and 0.046, respectively.

Take CDK2AP2 (UniProt O75956): the results for the log2 fold change in test [4], in test [1] and in test [3] were 0.026, -0.017 and 0.012, respectively.

In the case of C1D (UniProt Q13901), the figures for the log2 fold change in test [4], in test [5] and in test [2] were -0.019, 0.028 and 0.074, respectively.

Regarding CA1 (UniProt E5RIF9), the log2 fold change in test [4] is -0.021; in test [5], 0.187; in test [2] it was 0.143.

For the target COPS3 isoform 2 (UniProt Q9UNS2), the log2 fold change was 0.009 in test [4], 0.2 in test [5] and 0.04 in test [2].

For the target C19orf54 (UniProt Q5BKX5), the log2 fold change is -0.014 in test [1], 0.059 in test [5], 0.004 in test [2] and 0.114 in test [3].

As to CDK19 (UniProt Q9BWU1), the log2 fold change is 0.035 in test [1], 0.05 in test [5], 0.021 in test [2] and 0.019 in test [3].

Regarding CLN5 (UniProt O75503), the log2 fold change is -0.003 in test [4], -0.007 in test [1], 0.057 in test [2] and -0.296 in test [3].

In the case of C6orf120 (UniProt Q7Z4R8), the log2 fold change is -0.018 in test [4], 0.37 (active) in test [5] and -0.038 in test [2].

Regarding CNN1 (UniProt P51911), the log2 fold change in test [1] is 0.228; in test [5] it was -0.063; in test [2], -0.004; in test [3] it was 0.156.

In the case of CASP8 isoform 9 (UniProt Q14790), the log2 fold change in test [4] is -0.013; in test [5], 0.052; in test [2], 0.033.

Regarding CFAP47 (UniProt Q6ZTR5), the log2 fold change was 0.068 in test [4] and 0.173 in test [5].

With CAB39L (UniProt Q9H9S4), the log2 fold change in test [4] was 0.088; in test [5], 0.201; in test [2] it was 0.285.
